A selection: hits, their analogues and other compounds. The true share with any hit is near 4.1%.
hcDAF-12 act: activates DAF-12 receptor from parasite H. contortus. HEK293 hcDAF-12 lit1-tk-luc reporter, luminescence; 0% DMSO, 100% Δ7-dafachronic acid. 370,000 compounds, 1.4% hits. activation, % at 6.8 µM. AID 652067;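 active means activation above the mean of all tested compounds plus 3 SD, cut at about 5.5% in these data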;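 further: 100% = response to 3 µM Δ7-dafachronic acid high control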
DAX1 inh-1: blocks DAX1 repression of SF-1 activated StAR promoter; AID 652010; inhibition, % at 6.8 µM; 370,000 compounds, 1.1% hits; HEK293T StAR-luciferase reporter, SF-1/DAX-1 repression relief;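 active means inhibition above the mean over all tested compounds plus 3 SD, cut at about 3.6% in these data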;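 further: 0% = DAX-1 cells with DMSO and 100% = cells lacking DAX-1 with DMSO; higher inhibition means more luminescence from relief of DAX-1 repression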
ssDAF-12 act: S. stercoralis DAF-12 activation, primary screen. 370,000 compounds, 1% hits. activation, % at 6.8 µM. AID 652126. HEK293 ssDAF-12/GRIP1 lit1-tk-luc reporter, luminescence; % of 3 µM dafachronic acid response;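 active means activation above the mean over all tested compounds plus 3 SD, cut at about 0.9% in these data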;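 further: 0% = DMSO-only wells and 100% = 3 µM delta7-dafachronic acid wells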
DAX1 inh-2: inhibitors of human orphan nuclear receptor DAX1 (NR0B1); P51843; HEK293 Gal4-DAX1 luciferase reporter, luminescence; inhibition, % at 6.75 µM; 340,000 compounds, 0.99% hits;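 active means inhibition above the mean over all tested compounds plus 3 SD, cut at about 4.2% in these data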;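 further: 0% = DAX1-transfected cells with DMSO and 100% = empty-vector control cells with DMSO; inhibition shows as a rise in luminescence from relieved DAX1 repression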
Target sequence (P51843 207-470 limits assumed): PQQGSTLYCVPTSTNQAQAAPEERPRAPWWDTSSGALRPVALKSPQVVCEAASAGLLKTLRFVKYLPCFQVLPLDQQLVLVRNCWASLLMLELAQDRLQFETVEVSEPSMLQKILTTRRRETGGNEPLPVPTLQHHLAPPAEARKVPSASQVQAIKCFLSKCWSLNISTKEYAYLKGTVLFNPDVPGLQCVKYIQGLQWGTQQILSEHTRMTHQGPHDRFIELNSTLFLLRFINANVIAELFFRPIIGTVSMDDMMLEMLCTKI
hgDAF12 agonist: agonists of H. glycines DAF-12 nuclear receptor. activation, % at 6.8 µM. HEK293 GAL4-hgDAF12 UAS-luciferase reporter, agonist luminescence; normalized to butyrate control. 370,000 compounds, 1.8% hits. AID 687014;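 active means activation above a cutoff set at the mean of all screened compounds plus 3 SD, cut at about 10% in these data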;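 further: 0% = DMSO wells and 100% = sodium butyrate wells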
Active calls of the source: *; nt = no result given.

SMILES	hcDAF-12 act	DAX1 inh-1	ssDAF-12 act	DAX1 inh-2	hgDAF12 agonist
O=C(Cc1ccc(Cl)cc1)Nc1ccc(SC(F)F)cc1	1	1	0	1	11*
NS(=O)(=O)c1ccc(NC(=O)CCCCC(=O)Nc2ccc(S(N)(=O)=O)cc2)cc1	-1	0	-1	4.4*	-1
CC(/C=C/c1ccccc1F)=N\NC(=O)c1ccc(Cl)cc1	-1	0	-1	-1	6
CN(c1ccccc1)S(=O)(=O)c1cccc(C(=O)NCc2ccccc2CN2CCCC2)c1	0	0	-1	0	1
COc1ccc(CCNC(=O)c2cnn(-c3ccccc3)c2N)cc1OC	-2	-1	-1	nt	-2
COc1cccc(OC)c1C(=O)NC(=S)NNC(=O)[C@H]1C[C@@H]1c1ccccc1	-1	0	1.7*	0	3
CCOC(=O)c1c(NC(=O)CSc2nc3ccccc3s2)sc(C(C)=O)c1C	1	1	-1	-1	-2
Cc1ccc(C2=NOC(=O)/C2=C\c2ccc(C)o2)cc1	0	0	-1	5.8*	-1
O=C(N(c1ccccn1)c1ccccn1)C12CC3CC(CC(Cl)(C3)C1)C2	6.2*	0	-2	1	0
Oc1ccccc1C1=NN(c2ccccc2)C(c2ccc(F)cc2)C1 (stereo unspecified)	-1	0	-1	0	0
CCCc1c(C(=O)NNc2ccccc2OC)cnn1-c1ccccc1	-1	0	-1	0	2
CC(C)c1ccc(NC(=O)C2CC3CCC2C3)cc1 (stereo unspecified)	0	1	-1	6.0*	9
Cc1c(NC(=O)C2CCCN(S(=O)(=O)c3ccc(Cl)s3)C2)c(=O)n(-c2ccccc2)n1C (stereo unspecified)	-1	-1	-1	nt	-1
COC(=O)c1sc(NC(=S)NC(=O)c2cccc(Br)c2)nc1C	4	0	0	4.6*	4
Clc1ccc(-c2nc3ccccc3nc2-c2ccccc2)cc1	6.1*	0	-1	0	-4
COc1cccc(NC(=O)COC(=O)c2sccc2C)c1	6.4*	3.7*	0	6.2*	13*
O=[N+]([O-])c1ccc(/C=N/N2CCCCC2)cc1	4	1	0	4.4*	6
CC1CCCN(S(=O)(=O)c2coc(C(N)=O)c2)C1 (stereo unspecified)	-1	0	-2	5.1*	3
CCN(CC)C(=O)C1CCCN(C(=O)c2ccc3nc(-c4cccc(OC)c4)oc3c2)C1 (stereo unspecified)	1	1	-1	-1	2
c1ccc(-c2ncc(CSc3nncn3-c3ccccc3)s2)cc1	0	-1	-1	0	0
O=C(Nc1ccc(Cl)cc1)O[C@@H]1CC[C@@]23CCCN2C(=O)CCC[C@H]3C1	-3	nt	-2	nt	-2
C[C@H]1CCC/C=C/[C@@H]2C[C@H](O)C[C@H]2[C@H](O)[C@H](S(=O)c2ccc(O)cc2)CC(=O)O1 (stereo partly specified)	-2	6.3*	-2	-3	-8
COc1cc(OC)cc(-c2nc3ccccc3c(=O)n2OC(=O)c2ccccc2C)c1	-1	0	-1	-1	12*
Cc1cc(CN2CCCC(N3CCc4ccccc4C3)C2)cc(C)c1O (stereo unspecified)	5	0	1	1	11*
CC(=O)Nc1c(O)nc(SCC(=O)Nc2cccc(C)c2)[nH]c1=O	0	0	-1	1	0
SMILES	hcDAF-12 act	DAX1 inh-1	ssDAF-12 act	DAX1 inh-2	hgDAF12 agonist
CCN(CC)CCNC(=O)/C(=C/c1cn(C)c2ccccc12)NC(=O)c1ccc(OC)c(OC)c1	1	0	0	5.2*	2
Clc1ccc(-c2cnc3ccccc3n2)cc1	3	1	-1	3	9
CC(C)n1nnnc1C1c2ccccc2C(=O)N1Cc1ccc(F)cc1 (stereo unspecified)	0	-1	0	nt	-4
COc1ccc(C(N)=S)cc1	-2	0	-1	4.3*	-1
COc1ccc(CCC[C@@H](CCC(=O)N(c2ccccc2)c2ccccc2)CCc2ccccc2)cc1	-2	0	-2	nt	2
CCOC(=O)/C(=N\Nc1cc(Cl)ccc1Cl)N1CC(C)OC(C)C1 (stereo unspecified)	-1	0	-2	0	4
COc1cccc(N=Cc2nc(-c3ccccc3)oc2OC(C)=O)c1	2	0	-1	4	0
CCCOc1cccc(C(=O)Nc2cccc3ncccc23)c1	-2	-1	-1	-1	0
COc1ccccc1OCc1nc2ccccc2[nH]1	3	3	0	7.3*	8
CC(C)N1CCN(Cc2cc3ccccc3[nH]2)CC1CCO (stereo unspecified)	3	0	1.1*	1	4
Cc1ccc(S(=O)(=O)N2CCN(c3cnn(C)c(=O)c3Cl)CC2)cc1	-1	-1	-2	0	-1
O=C(c1cccs1)N(CCN1CCCCC1)CC1CCCN(C2CCCC2)C1 (stereo unspecified)	3	0	0.9*	0	8
O=C(/C=C/c1ccc([N+](=O)[O-])cc1)c1cccs1	0	1	-2	1	0
COc1ccc(CNC(=O)O[C@H]2CC[C@@]34CCCN3C(=O)CCC[C@H]4C2)cc1OC	-2	nt	0	nt	-1
Cc1ccc(Nc2nc(CSc3nnc(-c4cccnc4)n3-c3ccccc3C)cs2)cc1	1	0	-1	0	-1
COC(=O)[C@]1(C#N)CC(=O)N(Cc2ccc(Cl)cc2)[C@@H]1c1ccccc1	0	-1	0	nt	-1
Cc1ccc2nc(-c3cccnc3)oc2c1	4	1	0	2	8
C/C(=N\Nc1nc(C(C)(C)C)cs1)c1ccc(O)cc1	5.8*	0	0	-1	0
Cc1cccc(-c2nnc(-c3ccc4ccccc4c3)o2)c1	4	3.6*	0	4.3*	12*
O=c1[nH]nc(Cc2ccc(-c3ccccc3Cl)o2)c2ccccc12	0	0	1.4*	0	2
COc1ccc(NC(=O)N/C=C/c2ccccc2)cc1	1	2	-1	4	12*
O=C1NC(=O)C(=O)N1	-1	0	-1	2	0
COC(=O)[C@]12C[C@H](CC(=O)N3CCN(C(=O)C4CC4)CC3)C(=O)N(CCC3=CCCCC3)C1=C[C@H](C1CCCC1)O[C@@H]2C	-3	0	-1	nt	-2
CCc1c(C(=O)Nc2cc(C)ccc2OC)[nH]c(C)c1C(C)=O	5.6*	-1	0	0	1
Cn1c(CNc2ccc(F)cc2)nc2ccccc21	6.5*	2	3.1*	3	13*
COc1ccc(C2SCC(C(=O)O)N2C(C)=O)cc1OC (stereo unspecified)	4	0	-1	8.4*	0
COc1cccc(C(=O)NCC(=O)OCC(=O)NC2CCCCC2)c1	0	0	1.3*	1	-1
Cc1ccccc1NC(=O)Cn1nnc(-c2ccncc2)n1	-2	0	0	nt	2

Source: PubChem (The Scripps Research Institute Molecular Screening Center)
